Source: PubChem
L3MBTL1 block – blocks human L3MBTL1 | Q9Y468 | AlphaScreen L3MBTL1–H3K9me1 peptide binding | Potency, µM (titrated, usually from 57.1 µM), for inactives: top-dose activity, negative = inhibition, actives largely listed as inhibitors | actives 0.66% (n = 230,000); also: % is scaled to controls: 0 for no effect and ±100 for the full control effect; nearly all actives have a fitted effect of over 60% in size
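Read-out is AlphaScreen signal from streptavidin donor and nickel chelate acceptor beads (10 ug/mL final each) bridging L3MBTL1 (50 nM) and biotinylated K9-monomethylated H3(1-15) peptide (75 nM), after 30 min compound exposure at room temperature.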
BAZ2B inh – blocks human BAZ2B. AlphaScreen BAZ2B-H3K14Ac peptide displacement. Potency, µM (titrated, usually from 114 µM), without a hit: at the highest dose activity change, negative = inhibition, actives largely listed as inhibitors. actives 4.4% (n = 360,000). Q9UIF8. AID 504333; also: % is scaled to controls: 0 for no effect and ±100 for the full control effect; nearly all actives have a fitted effect of over 60% in size
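AlphaScreen displacement of biotin-H3(5-23)K14Ac peptide (50 nM final) from BAZ2B (50 nM final) in PBS pH 7.4, 0.01% Tween-20; complex preformed 30 min RT, then compounds (top 110 uM) 30 min RT, beads 20 min dark.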
PLK1 PBD block – blocks phosphopeptide binding to human PLK1 polo-box domain; AID 720504; Plk1 PBD binding of FITC phosphopeptide, fluorescence polarization; actives 2.8% (n = 360,000); P53350; Potency, µM, for the others: max response, negative = inhibition, actives largely listed as inhibitors; also: series mostly up to about 57 µM; % is scaled to controls: 0 for no effect and ±100 for the full control effect; nearly all actives have a fitted effect of over 65% in size
Target sequence (P53350 whole entry, looked up, the tested form may be a part): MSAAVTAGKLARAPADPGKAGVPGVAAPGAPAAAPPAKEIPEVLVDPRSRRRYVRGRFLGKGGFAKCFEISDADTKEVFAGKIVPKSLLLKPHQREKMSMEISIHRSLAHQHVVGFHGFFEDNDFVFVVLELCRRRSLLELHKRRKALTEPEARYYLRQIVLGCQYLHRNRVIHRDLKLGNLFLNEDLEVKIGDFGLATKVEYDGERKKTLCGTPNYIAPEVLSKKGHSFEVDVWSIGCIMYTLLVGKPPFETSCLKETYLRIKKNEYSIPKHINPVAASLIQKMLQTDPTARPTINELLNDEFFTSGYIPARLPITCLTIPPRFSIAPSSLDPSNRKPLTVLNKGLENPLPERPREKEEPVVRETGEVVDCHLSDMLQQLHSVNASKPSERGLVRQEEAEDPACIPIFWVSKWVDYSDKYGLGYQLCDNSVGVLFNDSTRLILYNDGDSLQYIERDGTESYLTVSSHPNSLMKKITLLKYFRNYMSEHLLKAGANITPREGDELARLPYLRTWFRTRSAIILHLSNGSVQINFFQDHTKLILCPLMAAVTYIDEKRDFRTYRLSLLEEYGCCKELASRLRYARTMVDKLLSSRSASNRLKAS
HP1b chromo inh – inhibitors of HP1-beta chromodomain binding to methylated histone tails; AlphaScreen HP1-beta / biotin-H3K9me3 peptide binding; actives 0.56% (n = 390,000); P83916; Potency, µM (top dose mostly 114 µM), for inactives: top-dose activity change, negative = inhibition, actives largely listed as inhibitors; also: nearly all actives have a fitted effect of over 70% in size
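HP1-beta protein (50 nM final) preincubated 30 min at room temperature with biotinylated H3(1-18)K9me3 peptide (50 nM) in PBS pH 7.4, 0.01% Tween-20, then compound added for 30 min. AlphaScreen streptavidin donor/nickel chelate acceptor beads (10 ug/mL final), 30 min dark, luminescence read.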
VDR inh – blocks the human vitamin D receptor. actives 0.93% (n = 400,000). VDR-SRC2-3 peptide fluorescence polarization, 2 h. P11473. Potency, µM, for inactives: max response, negative = inhibition, usual class: inhibitors; also: % is scaled to controls: 0 for no effect and ±100 for the full control effect
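Fluorescence polarization assay of small-molecule disruption of VDR binding to coregulator peptide SRC2-3. Compounds and controls pin-transferred, then read after 2 h incubation at ambient room temperature.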
JMJD2A Tudor – blocks the human JMJD2A Tudor domain | O75164 | AlphaScreen JMJD2A-Tudor / H3K4me3 peptide binding | Potency, µM (titrated, usually from 114 µM), for inactives: top-dose activity change, negative = inhibition, usual class: inhibitors | actives 4.4% (n = 390,000) | AID 504339; also: % is scaled to controls: 0 for no effect and ±100 for the full control effect; nearly all actives have a fitted effect of over 50% in size
An asterisk follows results filed as active. Most compounds without a hit are left out; they make up all but 6.9% or so of the library. Calls follow the shape of the dose curve; as a rule, active = well fitted curve in the direction sought with a large enough effect; inconclusive = small, poorly fitted or top-dose-only effect, or another doubt; inactive = no such curve, though single readings can be large; an effect the other way counts as inactive or inconclusive. Potency is read from the fitted curve at half-maximal effect.

Results for NC(=O)CC(NC(=S)NCc1ccccc1)C(=O)O (stereo not drawn) ?
BAZ2B inh: -5%; PLK1 PBD block: 21µM*; HP1b chromo inh: 3%; VDR inh: -6%; JMJD2A Tudor: -20%

How did CCOC(=O)c1c(NC(=O)C2C3C=CC(C3)C2(C)C(=O)O)sc2c1CCCC2 (stereo not drawn) do in these assays?
L3MBTL1 block: -15%; BAZ2B inh: 56µM*; PLK1 PBD block: -27%; HP1b chromo inh: 4%; VDR inh: -21%; JMJD2A Tudor: -34%

How did Cc1cc(=O)[nH]c(SCC(=O)O)c1C#N do in these assays?
L3MBTL1 block: -2%; BAZ2B inh: 7%; PLK1 PBD block: -3%; HP1b chromo inh: 29%; VDR inh: -2%; JMJD2A Tudor: -12%

How did Cc1ccc(-c2nn(-c3cccc(F)c3)cc2CN(Cc2nccn2C)C(C)C)o1 do in these assays?
L3MBTL1 block: -11%; BAZ2B inh: inconclusive; PLK1 PBD block: -12%; HP1b chromo inh: inconclusive; VDR inh: 14%; JMJD2A Tudor: inconclusive

What do the screens show for `O=C(CS(=O)CC(=O)N(CC(=O)NC1CCCC1)c1ccc2c(c1)OCCO2)Nc1ccc(F)cc1` (stereo not drawn)?
L3MBTL1 block: 31%; BAZ2B inh: 35%; PLK1 PBD block: -4%; HP1b chromo inh: 17%; VDR inh: -2%; JMJD2A Tudor: -5%

How did CC(C)(C)c1cc(C(=O)NN)n(Cc2ccc(F)cc2)n1 do in these assays?
L3MBTL1 block: -1%; BAZ2B inh: 20%; PLK1 PBD block: 2%; HP1b chromo inh: 51%; VDR inh: -15%; JMJD2A Tudor: 6%

How did Cc1ccc2nc(Cl)c3cc(C(=O)N(C)C4CCCCC4)sc3c2c1 do in these assays?
BAZ2B inh: -1%; HP1b chromo inh: 35%; VDR inh: -7%; JMJD2A Tudor: -2%

Results for CCC(C)NC(=O)Cn1c(=O)n(-c2ccc(Cl)c(Cl)c2)c(=O)c2c(C)c(C(=O)N(CC)CC)sc21 (stereo not drawn) ?
BAZ2B inh: 1%; HP1b chromo inh: 2%; VDR inh: 2%; JMJD2A Tudor: -11%

What do the screens show for `COc1ccc(C2CN=NC2C(=O)c2ccccc2)cc1` (stereo not drawn)?
BAZ2B inh: inconclusive; PLK1 PBD block: -12%; HP1b chromo inh: 29%; VDR inh: 4%; JMJD2A Tudor: -27%

How did Oc1ccc2ccccc2c1/C=N/c1nc2c(s1)CCCC2 do in these assays?
BAZ2B inh: -35%; PLK1 PBD block: 13µM*; HP1b chromo inh: inconclusive; VDR inh: 4%; JMJD2A Tudor: 50µM*

What do the screens show for `COC(=O)c1c(N)[nH]c(C(=O)c2ccccc2)c1-c1ccccc1Br`?
PLK1 PBD block: -10%

Results for N#Cc1nc(Cc2cccc3ccccc23)oc1N1CCN(c2ccccc2)CC1 ?
BAZ2B inh: inconclusive; PLK1 PBD block: 1%; HP1b chromo inh: inconclusive; VDR inh: -1%; JMJD2A Tudor: inconclusive

Results for CCOC(=O)C1CCCN(C(=O)c2ccc(Cl)c(S(=O)(=O)N3CCc4ccccc43)c2)C1 (stereo not drawn) ?
PLK1 PBD block: -12%; HP1b chromo inh: 8%; VDR inh: -3%; JMJD2A Tudor: -17%

Results for Cc1ccc(C(=O)c2oc3ccccc3c2NC(=O)c2cc(-c3ccc(Cl)cc3)on2)cc1 ?
BAZ2B inh: 1%; HP1b chromo inh: 28%; VDR inh: 5%; JMJD2A Tudor: -14%

Results for CC(C)(C)c1ccc(/C=N/NC(=S)Nc2cccnc2)cc1 ?
L3MBTL1 block: -7%; BAZ2B inh: -36%

What do the screens show for `CCCCCNC(=O)C(c1cc2ccccc2o1)n1c(=O)c(-c2ccco2)nc2ccccc21` (stereo not drawn)?
PLK1 PBD block: 7.5µM*

What do the screens show for `CCOc1ccc(-c2nnc(SCC(=O)Nc3ccc4c(c3)c3ccccc3n4CC)n2N)cc1`?
L3MBTL1 block: -9%; BAZ2B inh: 71µM*; PLK1 PBD block: -3%; HP1b chromo inh: 2%; VDR inh: -22%; JMJD2A Tudor: inconclusive

Results for Cc1nn(C(C)C(=O)NCCCN2CCCCCC2)c(=O)c2c1sc1ccccc12 (stereo not drawn) ?
BAZ2B inh: -22%; PLK1 PBD block: 27µM*; HP1b chromo inh: 16%; VDR inh: -20%; JMJD2A Tudor: 50µM*

What do the screens show for `CCCC(=O)NC(c1ccc(C)cc1)c1ccc2cccnc2c1O` (stereo not drawn)?
L3MBTL1 block: -26%; BAZ2B inh: 14µM*; PLK1 PBD block: -10%; HP1b chromo inh: 56%; VDR inh: -11%; JMJD2A Tudor: 56µM*
